Laboratory results taken from PubChem BioAssay (NCI).
About 83,000 compounds went through this panel and 20% of them were active in at least one assay; those are over-represented in the sample as a whole.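 Assay: single dose, 48 h. Readout: percent growth (0 = no net growth; negative = cell death). Active: <10.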 Unmarked numbers belong to inactive results. Calls of active or inactive are those of the source.

system: HL-60(TB) leukemia; assay: NCI-60 one-dose screen, 48 h (100 = growth as untreated, 0 = no growth, -100 = all killed); conditions: 10 µM unless noted

SMILES | growth
O=C1NC(=O)/C(=C/C=C/c2ccccc2)S1 | -29.3% (active)
Cc1nc2ccccc2c(=O)n1-c1cccc(OCc2cn(-c3cccc(O)c3)nn2)c1 | 101%
CC(=O)c1ccc(C(C)(C)C)cc1 | 100%
COc1cnc2c(c1)C(=O)c1c-2n(CCCN2CCOCC2)c(=O)c2cc(Cl)ccc12 | -4.61% (active)
Cc1ccnc(Nc2nc3ccccc3[nH]2)n1 | 87%
Nc1nc(Br)nc2c1ncn2C1CC(O)C(CO)O1 (stereo not given) | 46%
CCC1S/C(=N\N=C(/C)c2cccs2)N(c2ccccc2)C1=O (stereo not given) | 59.2%
O=C(CSc1ncccc1C(=O)O)Nc1ccc(Oc2ccccc2)cc1 | 87.5%
CN(C)C1CCN(C(=O)c2ccc(NC(=O)Nc3ccc(-c4nc(N5CCOCC5)c5cccn5n4)cc3)cc2)CC1 | 4.58% (active)
CCCCC(CCCCCC(CCCC)C1NC(C)Cc2cc(OC)c(OC)cc21)C1NC(C)Cc2cc(OC)c(OC)cc21 (stereo not given) | -79.7% (active)
Cc1nc([P+](c2ccccc2)(c2ccccc2)c2ccccc2)c(N2CCCCC2)o1 | -2.68% (active)
O=C(N=Nc1c(O)[nH]c2ccccc12)c1cc(-c2ccccc2)on1 | 97.5%
COc1cc(/C=N\Nc2ccccc2)ccc1OC(=O)c1ccccc1 | -10.8% (active)
O=C(Cc1ccc(NC(=O)c2cccc(Cl)c2)cc1)NCc1ccccc1 | -14% (active)
O=C(OCc1ccc2c(Cl)cc(Cl)c(O)c2n1)c1cc2ccccc2[nH]1 | -36.1% (active)
O=C(/C=C/c1ccccn1)c1ccc(OCc2nnc(-c3ccc(Cl)cc3)o2)cc1 | 43%
CCc1c(C(=O)NCc2c(O)ccc3cccc(O)c23)[nH]c(C)c1C(C)=O | 41.5%
COc1ccc(/C=C/C(=O)c2ccc(B(O)O)cc2)cc1O | 37.7%
CN(C)CCCC1(c2ccc(F)cc2)OCc2cc(-c3cc4ccccc4s3)ccc21 (stereo not given) | 22.3%
COc1cc(C2=NN(C(C)=O)C(c3cccc(Nc4ccnc5cc(C(F)(F)F)ccc45)c3)C2)cc(OC)c1OC (stereo not given) | 10.6%

SMILES | growth
Cc1[nH]cnc1/C=C1\SC(N2CCCCC2)=NC1=O | 96.4%
Cc1[nH]c(-c2ccc3cc[nH]c3c2)c2c1C(=O)CCCC2 | 20.5%
O=c1c2ccccc2c(Br)c(Br)c2ccccc12 | 70.9%
Cc1cnc(C=O)c2cccc([N+](=O)[O-])c12 | 66.1%
CCCCCCC/C=N/NC(=O)c1ccc(-n2cc(-c3ccccc3)nn2)cc1 | 95.2%
O=C1NC(=Nc2ccc(Cl)cc2)S/C1=C\c1cn(-c2ccccc2)nc1-c1ccccc1 | 92%
O=C(CCc1nnc2sc(/C=C\c3ccccc3)nn12)c1nc2ccccc2[nH]1 | 99.8%
O=C(Nc1cccc([N+](=O)[O-])c1)c1ccc2ccccc2c1O | 39.4%
COc1ccc(CN2C(=O)/C(=C\c3cc(OC)c(OC)c(OC)c3)c3cc(OC)ccc32)cc1 | -27.2% (active)
CO[C@H]1CC(O[C@@H]2/C(C)=C/C[C@@H]3C[C@@H](C[C@]4(CC[C@H](C)[C@@H](C5CCCCC5)O4)O3)OC(=O)[C@@H]3C=C(C)/C(=N/O)[C@H]4OC/C(=C\C=C\[C@@H]2C)[C@]43O)O[C@@H](C)C1O (stereo not given in full) | -48.7% (active)
Cc1ccc(S(=O)(=O)Oc2ccc3c4c(c(=O)oc3c2)CCCCC4)cc1 | 20.4%
Nc1[nH]c(=S)nc2oc(-c3ccccc3)c(-c3ccccc3)c12 | 90.5%
c1ccc(CCCCc2ccc3ccccc3n2)cc1 | 102%
O=C(N/N=C/c1ccccc1SSc1ccccc1/C=N/NC(=O)c1ccccc1)c1ccccc1 | 3.4% (active)
O=[N+]([O-])c1ccc(N=Nc2ccc(O)cc2O)cc1 | 32.5%
Cc1cn(-c2cc(NC(=O)c3cccc(C#Cc4cccc5[nH]nc(N)c45)c3)cc(C(F)(F)F)c2)cn1 | 12.5%
COc1ccc(/C(=C(\c2ccccc2)[N+](=O)[O-])c2ccc(OCCN3CCCC3)cc2)cc1 | 64.1%
COc1ccc(NC(=O)/N=c2\oc3c(OC)cccc3cc2-c2cc3ccccc3[nH]2)cc1 | 142%
CC(C)/C=C/CC[C@](C)(O)[C@H]1CC[C@]2(C)[C@@H]1CC[C@@H]1[C@@]3(C)C/C(=C/c4cccc(C(F)(F)F)c4)C(=O)C(C)(C)[C@@H]3CC[C@]12C | 92.9%
COc1ccc(CNCCN2C(=O)c3ccc4c5c(ccc(c35)C2=O)C(=O)N(CCNCc2ccc(OC)c(OC)c2OC)C4=O)c(OC)c1OC | -43.2% (active)
